Test results taken from the supplement of paper PMC11732987, “Enantioselective OTUD7B fragment discovery through chemoproteomics screening and high-throughput optimisation” (Communications Chemistry, 2025).

Legend:
Assay in all cases: log2 ratio of Biotin-Ahx-Ub-VS probe labelling (fragment/DMSO); higher = less target engagement (more negative = stronger competition), active = hit call of the paper (q ≤ 0.05, log2 ratio ≤ -1)
Conditions in all cases: compound concentration: 200 uM; treatment time: 3 h
[1] = biological target: T1, USP19 (UniProt O94966)
T1 sequence (whole entry): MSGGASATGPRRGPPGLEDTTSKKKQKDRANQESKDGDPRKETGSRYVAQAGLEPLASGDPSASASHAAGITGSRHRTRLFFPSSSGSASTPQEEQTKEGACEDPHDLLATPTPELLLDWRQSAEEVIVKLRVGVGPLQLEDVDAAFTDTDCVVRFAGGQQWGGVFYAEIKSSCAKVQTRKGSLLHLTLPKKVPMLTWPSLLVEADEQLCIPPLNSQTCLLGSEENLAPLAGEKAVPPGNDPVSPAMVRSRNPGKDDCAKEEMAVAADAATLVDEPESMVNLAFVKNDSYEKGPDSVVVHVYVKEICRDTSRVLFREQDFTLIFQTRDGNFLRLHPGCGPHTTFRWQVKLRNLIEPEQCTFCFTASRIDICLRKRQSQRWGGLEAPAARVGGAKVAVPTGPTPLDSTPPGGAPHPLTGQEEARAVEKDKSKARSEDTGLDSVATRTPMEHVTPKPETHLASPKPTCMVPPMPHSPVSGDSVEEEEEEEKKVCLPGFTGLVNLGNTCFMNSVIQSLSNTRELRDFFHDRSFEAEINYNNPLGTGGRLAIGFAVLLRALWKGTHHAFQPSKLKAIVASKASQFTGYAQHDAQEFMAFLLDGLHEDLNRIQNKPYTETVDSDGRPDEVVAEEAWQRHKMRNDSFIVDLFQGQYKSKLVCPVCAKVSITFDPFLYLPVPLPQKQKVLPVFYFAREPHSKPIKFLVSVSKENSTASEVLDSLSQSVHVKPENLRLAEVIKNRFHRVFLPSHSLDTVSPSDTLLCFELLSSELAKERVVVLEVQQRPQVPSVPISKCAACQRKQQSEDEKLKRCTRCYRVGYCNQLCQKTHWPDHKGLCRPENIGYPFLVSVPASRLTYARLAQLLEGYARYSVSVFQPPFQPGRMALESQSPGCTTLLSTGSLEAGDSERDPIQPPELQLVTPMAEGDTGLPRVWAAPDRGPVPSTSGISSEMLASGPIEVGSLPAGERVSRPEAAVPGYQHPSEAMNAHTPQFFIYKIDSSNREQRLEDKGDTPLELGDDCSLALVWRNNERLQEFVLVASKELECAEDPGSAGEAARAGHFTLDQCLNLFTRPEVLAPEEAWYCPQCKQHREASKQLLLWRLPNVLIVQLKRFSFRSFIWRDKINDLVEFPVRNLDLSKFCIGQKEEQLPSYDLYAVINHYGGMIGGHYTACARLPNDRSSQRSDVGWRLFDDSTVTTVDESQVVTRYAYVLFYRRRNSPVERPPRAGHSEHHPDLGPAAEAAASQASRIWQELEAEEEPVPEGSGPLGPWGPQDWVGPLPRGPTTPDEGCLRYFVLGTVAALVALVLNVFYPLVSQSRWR
In short: (§1)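 Each value is an average log2 ratio of fragment to vehicle, tested by unpaired t-test. The underlying Spectronaut label-free quantities were global-median-normalised, and only proteins with ≥2 unique peptides were included. Triplicate HEK293T lysate samples (495 µg) were exposed to fragment at 200 µM or vehicle for 3 h, then to Biotin-Ahx-Ub-VS at 0.5 µM final for 1 h, before NeutrAvidin enrichment of labelled DUBs, LysC and trypsin digestion, and diaPASEF LC-MS/MS.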

[2] = biological target: T2, USP22 (UniProt Q9UPT9)
T2 sequence (whole entry): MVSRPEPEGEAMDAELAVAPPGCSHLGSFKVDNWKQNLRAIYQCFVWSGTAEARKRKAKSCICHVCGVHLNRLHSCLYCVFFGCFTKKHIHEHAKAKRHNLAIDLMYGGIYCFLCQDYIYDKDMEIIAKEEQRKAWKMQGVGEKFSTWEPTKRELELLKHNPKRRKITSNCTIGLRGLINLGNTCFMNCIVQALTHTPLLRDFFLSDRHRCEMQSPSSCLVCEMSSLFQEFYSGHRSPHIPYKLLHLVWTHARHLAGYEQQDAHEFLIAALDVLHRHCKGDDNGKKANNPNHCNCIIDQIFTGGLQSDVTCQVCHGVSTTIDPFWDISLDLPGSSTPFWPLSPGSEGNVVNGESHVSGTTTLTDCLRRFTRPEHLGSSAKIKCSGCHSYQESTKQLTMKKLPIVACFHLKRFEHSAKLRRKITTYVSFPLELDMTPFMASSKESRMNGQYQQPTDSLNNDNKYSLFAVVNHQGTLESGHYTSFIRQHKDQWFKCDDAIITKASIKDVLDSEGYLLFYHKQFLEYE
In short: as §1

[3] = biological target: USP24 (UniProt Q9UPU5)
Sequence of USP24 (Q9UPU5 whole entry): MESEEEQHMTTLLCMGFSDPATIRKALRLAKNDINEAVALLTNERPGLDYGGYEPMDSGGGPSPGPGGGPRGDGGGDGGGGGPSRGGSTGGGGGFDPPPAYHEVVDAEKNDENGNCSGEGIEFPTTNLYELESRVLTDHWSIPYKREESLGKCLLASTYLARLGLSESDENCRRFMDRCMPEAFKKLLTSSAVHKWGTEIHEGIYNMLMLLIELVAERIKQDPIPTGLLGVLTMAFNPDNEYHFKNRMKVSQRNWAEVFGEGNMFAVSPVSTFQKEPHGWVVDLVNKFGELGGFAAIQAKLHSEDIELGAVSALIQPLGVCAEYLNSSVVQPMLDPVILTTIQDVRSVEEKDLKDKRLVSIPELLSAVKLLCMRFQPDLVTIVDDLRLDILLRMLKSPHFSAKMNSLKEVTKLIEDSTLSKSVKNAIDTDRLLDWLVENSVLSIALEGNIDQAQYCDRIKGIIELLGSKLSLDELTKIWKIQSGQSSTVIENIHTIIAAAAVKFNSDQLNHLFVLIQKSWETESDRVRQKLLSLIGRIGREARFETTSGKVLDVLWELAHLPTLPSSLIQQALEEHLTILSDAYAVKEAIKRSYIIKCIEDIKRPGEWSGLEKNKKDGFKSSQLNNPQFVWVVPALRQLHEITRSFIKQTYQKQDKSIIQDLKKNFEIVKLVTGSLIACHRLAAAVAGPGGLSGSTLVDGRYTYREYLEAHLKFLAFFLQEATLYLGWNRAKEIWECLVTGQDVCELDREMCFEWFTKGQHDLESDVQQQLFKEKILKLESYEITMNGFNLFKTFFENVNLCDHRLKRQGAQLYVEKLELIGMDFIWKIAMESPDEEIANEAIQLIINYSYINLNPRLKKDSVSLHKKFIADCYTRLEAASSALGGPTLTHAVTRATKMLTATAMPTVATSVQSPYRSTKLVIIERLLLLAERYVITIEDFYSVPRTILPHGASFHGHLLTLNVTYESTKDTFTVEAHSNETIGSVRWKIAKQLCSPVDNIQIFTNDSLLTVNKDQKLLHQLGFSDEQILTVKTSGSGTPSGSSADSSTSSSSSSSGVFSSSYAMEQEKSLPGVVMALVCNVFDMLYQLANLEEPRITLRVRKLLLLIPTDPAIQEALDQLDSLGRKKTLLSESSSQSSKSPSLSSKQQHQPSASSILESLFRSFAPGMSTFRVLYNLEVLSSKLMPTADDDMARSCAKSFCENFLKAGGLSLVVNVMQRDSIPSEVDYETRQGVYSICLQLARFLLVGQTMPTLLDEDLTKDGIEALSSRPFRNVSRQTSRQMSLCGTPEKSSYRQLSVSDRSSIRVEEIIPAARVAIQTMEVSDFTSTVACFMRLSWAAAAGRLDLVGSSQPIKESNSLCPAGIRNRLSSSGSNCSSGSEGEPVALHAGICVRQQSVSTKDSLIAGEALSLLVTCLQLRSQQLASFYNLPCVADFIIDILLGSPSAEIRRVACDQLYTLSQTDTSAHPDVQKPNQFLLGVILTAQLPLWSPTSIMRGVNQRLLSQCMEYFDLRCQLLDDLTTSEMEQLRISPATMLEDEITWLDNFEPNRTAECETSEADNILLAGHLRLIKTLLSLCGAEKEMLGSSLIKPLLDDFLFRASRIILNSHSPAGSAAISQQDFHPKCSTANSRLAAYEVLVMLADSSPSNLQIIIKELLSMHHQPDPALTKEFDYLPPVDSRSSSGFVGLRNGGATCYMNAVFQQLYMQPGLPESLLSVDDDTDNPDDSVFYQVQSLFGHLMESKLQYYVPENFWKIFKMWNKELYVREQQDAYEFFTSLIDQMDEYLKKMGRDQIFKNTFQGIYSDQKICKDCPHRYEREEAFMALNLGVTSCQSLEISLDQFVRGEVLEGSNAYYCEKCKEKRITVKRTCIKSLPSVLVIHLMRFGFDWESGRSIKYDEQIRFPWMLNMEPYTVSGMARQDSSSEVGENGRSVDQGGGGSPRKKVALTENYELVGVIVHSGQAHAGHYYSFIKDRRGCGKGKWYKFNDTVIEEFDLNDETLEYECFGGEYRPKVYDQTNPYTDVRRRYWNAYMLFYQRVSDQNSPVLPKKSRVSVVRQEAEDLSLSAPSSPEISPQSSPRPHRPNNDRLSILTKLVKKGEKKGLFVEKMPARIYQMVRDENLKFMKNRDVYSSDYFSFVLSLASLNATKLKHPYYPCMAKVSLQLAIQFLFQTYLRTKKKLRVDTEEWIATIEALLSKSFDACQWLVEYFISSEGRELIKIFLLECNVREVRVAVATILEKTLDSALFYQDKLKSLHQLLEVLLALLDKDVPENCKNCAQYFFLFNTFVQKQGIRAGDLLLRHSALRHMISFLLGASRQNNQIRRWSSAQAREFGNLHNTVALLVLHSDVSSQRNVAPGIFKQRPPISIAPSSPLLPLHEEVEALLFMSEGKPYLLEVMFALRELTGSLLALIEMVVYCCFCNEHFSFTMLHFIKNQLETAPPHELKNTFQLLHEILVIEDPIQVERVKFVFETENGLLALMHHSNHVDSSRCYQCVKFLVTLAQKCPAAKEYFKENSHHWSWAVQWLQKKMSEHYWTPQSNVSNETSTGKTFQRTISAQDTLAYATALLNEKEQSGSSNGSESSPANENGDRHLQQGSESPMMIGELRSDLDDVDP
In short: as §1

[4] = biological target: T3, USP25 (UniProt Q9UHP3)
T3 sequence (whole entry): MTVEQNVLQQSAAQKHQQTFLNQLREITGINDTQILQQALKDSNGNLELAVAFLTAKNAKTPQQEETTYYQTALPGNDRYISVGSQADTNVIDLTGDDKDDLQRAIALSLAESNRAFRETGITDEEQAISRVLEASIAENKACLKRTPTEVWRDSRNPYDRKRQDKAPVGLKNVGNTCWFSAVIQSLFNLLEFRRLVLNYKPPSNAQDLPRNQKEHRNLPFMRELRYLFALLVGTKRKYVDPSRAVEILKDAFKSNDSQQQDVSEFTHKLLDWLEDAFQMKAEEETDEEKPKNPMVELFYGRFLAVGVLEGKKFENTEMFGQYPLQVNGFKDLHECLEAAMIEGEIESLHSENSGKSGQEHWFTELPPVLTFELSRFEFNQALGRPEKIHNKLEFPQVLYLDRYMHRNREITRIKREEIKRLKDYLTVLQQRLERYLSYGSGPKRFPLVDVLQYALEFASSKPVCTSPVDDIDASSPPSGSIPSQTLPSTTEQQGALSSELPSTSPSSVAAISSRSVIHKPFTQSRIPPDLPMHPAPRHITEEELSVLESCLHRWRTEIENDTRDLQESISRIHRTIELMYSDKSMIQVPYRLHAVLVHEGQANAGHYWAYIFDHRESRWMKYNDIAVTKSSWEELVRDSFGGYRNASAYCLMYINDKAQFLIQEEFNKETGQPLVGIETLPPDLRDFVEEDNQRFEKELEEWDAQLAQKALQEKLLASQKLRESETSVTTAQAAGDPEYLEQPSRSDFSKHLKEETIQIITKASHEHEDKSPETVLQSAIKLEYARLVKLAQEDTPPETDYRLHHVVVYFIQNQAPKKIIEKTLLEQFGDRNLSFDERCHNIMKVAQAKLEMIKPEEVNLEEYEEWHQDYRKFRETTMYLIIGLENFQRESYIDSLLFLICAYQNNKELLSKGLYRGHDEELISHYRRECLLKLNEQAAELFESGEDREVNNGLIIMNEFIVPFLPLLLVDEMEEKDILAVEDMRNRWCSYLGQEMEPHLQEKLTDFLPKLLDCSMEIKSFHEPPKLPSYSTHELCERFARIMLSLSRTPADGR
In short: as §1

[5] = biological target: T4, USP28 (UniProt Q96RU2)
T4 sequence (whole entry): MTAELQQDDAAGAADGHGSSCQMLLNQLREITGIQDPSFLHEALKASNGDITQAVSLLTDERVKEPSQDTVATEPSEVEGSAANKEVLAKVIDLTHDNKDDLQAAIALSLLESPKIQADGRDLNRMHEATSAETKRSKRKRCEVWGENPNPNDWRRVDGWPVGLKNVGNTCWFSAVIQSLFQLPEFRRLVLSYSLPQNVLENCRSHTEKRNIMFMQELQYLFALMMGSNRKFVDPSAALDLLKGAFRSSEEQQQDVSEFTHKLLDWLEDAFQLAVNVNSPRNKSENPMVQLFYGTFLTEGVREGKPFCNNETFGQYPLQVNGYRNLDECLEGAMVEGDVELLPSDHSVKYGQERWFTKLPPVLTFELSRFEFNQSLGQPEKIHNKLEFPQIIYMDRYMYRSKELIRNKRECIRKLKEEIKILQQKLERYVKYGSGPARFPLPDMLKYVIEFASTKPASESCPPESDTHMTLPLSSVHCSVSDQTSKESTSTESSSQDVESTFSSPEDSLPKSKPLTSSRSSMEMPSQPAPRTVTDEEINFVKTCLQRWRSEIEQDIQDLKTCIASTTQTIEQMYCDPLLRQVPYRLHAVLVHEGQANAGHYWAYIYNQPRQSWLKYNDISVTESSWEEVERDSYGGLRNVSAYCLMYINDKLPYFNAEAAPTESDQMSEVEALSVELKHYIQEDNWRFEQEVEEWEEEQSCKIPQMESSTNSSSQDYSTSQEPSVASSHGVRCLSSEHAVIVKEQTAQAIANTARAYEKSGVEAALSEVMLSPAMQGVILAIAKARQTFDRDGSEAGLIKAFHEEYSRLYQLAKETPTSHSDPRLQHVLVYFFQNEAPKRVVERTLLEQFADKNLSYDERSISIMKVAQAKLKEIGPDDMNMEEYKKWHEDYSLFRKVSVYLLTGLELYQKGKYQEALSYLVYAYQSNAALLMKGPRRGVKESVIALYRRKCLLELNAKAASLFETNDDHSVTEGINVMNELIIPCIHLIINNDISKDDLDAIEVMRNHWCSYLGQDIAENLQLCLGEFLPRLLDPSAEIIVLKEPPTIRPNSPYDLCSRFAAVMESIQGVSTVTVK
In short: as §1

Measured: log2 ratio of Biotin-Ahx-Ub-VS probe labelling

O=C(CCl)N1CCC(S(=O)(=O)c2ccc(F)cc2)CC1
inactive: [1] -0.376 | [2] 0.191 | [3] -0.346 | [4] -0.444 | [5] -0.572
